What all share (type): functional
Test [1] concerns the target Solute carrier family 2, facilitated glucose transporter member 1 (Homo sapiens) (UniProt P11166). As to the kind of experiment: ST_JUDE_LEISH: Cytotoxicity at 2uM final concentration against transgenic Leishmania Mexicana promastigotes LmGLUT1 that are glucose transport deficient and complemented with the human glucose transporter GLUT1. Activity is measured by DNA content using SYBR green in vitro.

Test [2] addresses Hexose transporter 1 (Plasmodium falciparum) (UniProt O97467). As to the kind of experiment: ST_JUDE_LEISH: Cytotoxicity at 2uM final concentration against transgenic Leishmania Mexicana promastigotes LmPfHT that are glucose transport deficient and complemented with the Plasmodium falciparum hexose transporter. Activity is measured by DNA content using SYBR green in vitro.
Test [3] concerns the target Glucose transporter (Leishmania mexicana) (UniProt O61059). As to the kind of experiment: ST_JUDE_LEISH: Cytotoxicity at 2uM final concentration against transgenic Leishmania Mexicana promastigotes LmGT2 that are glucose transport deficient and complemented with the L. Mexicana glucose transporter 2. Activity is measured by DNA content using SYBR green in vitro.

Broadly, the inhibition is the drop in the measured response relative to a control, in per cent.

Chain of Solute carrier family 2, facilitated glucose transporter member 1 (Homo sapiens) (P11166 whole entry): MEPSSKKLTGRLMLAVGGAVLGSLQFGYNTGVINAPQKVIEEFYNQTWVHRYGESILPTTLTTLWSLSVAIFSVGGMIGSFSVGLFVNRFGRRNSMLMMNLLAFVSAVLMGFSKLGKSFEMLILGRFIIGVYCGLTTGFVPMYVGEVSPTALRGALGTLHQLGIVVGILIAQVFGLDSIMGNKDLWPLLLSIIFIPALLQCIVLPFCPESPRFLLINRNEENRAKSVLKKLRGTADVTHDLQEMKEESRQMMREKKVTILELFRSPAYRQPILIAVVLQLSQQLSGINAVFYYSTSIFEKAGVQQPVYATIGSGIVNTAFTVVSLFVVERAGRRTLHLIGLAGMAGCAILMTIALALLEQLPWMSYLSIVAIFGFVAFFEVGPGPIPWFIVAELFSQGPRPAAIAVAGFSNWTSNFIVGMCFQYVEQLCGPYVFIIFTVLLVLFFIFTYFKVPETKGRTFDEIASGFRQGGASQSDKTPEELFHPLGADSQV

For the compound `COc1cccc2cc(C(=O)N[C@@H](CC(C)C)C(=O)N[C@H](/C=N/NC(=O)N3CCN(C)CC3)CCc3ccccc3)oc12`, the inhibition is 9.32% in test [1], 11.9% in test [2] and 8.39% in test [3].
In the case of `CCN1CCN(CCCCNc2c3ccccc3nc3ccccc23)CC1`, the values for the inhibition in test [1], in test [2] and in test [3] were 20.5%, 8.76% and 10.7%, respectively.
In the same order, the values of `Cc1ccnc(Nc2nc(-c3ccccn3)cs2)c1` are 10.1%, 22.4% and -2.74%.
On to `CN1CCN(Cc2cccc(-c3ccc4c(Nc5ccc(F)cc5Cl)ccnc4c3)c2)CC1`, for which the inhibition in test [1] was found to be 4.11%; in test [2], 6.5%; in test [3], 3.82%.
As to `O=C(N[C@@H](CC1CCCCC1)C(=O)NC1CCCCC1)c1ccc(O)c(-c2cccc(C(F)(F)F)c2)c1`, the figures for the inhibition in test [1], in test [2] and in test [3] were -2.73%, -1.15% and -3.33%, respectively.
In the same order, the values of `CCOc1cc(C(=O)NC2CC(C)(C)N(C)C(C)(C)C2)ccc1-c1nc2cc(Cl)c(Cl)cc2[nH]1` are 5.59%, 12.6% and 7.12%.
With `O=C(c1ccc(OCCn2ccnc2)cc1)N1CCC(c2ccc(Br)cc2)C1` (stereo not given), the inhibition was 0.09% in test [1], 3.01% in test [2] and 0.49% in test [3].
The matching figures for `COc1cccc(OC(C)(C)c2nc(N[C@@H](C)c3ccccc3)c3cn[nH]c3n2)c1`: 1.92%, -1.84% and -1.65%.
For `COc1cc2nc(N3CCN(c4cc(C)ccc4C)CC3)nc(N)c2cc1OC`, the inhibition worked out at 1.13% in test [1], 0.08% in test [2] and 0.51% in test [3].
In the same order, the values of `CCCCCCN1CCN(Cc2cccc(NC(=O)c3cc4ccccc4o3)c2)CC1` are 1.59%, 1.56% and 1.59%.
As for `Cc1cccc2nc(-c3ccc(-c4cccc(CNCCc5ccncc5)c4)s3)[nH]c12`, the inhibition stood at 3.13% in test [1], 1.49% in test [2] and 2.73% in test [3].
As to `CCCCCCCC1=NN2C(=N)C(=Cc3cc(Br)c(OCc4ccc(F)cc4)c(OCC)c3)C(=O)N=C2S1`, the figures for the inhibition in test [1], in test [2] and in test [3] were 3.23%, 3.17% and 2.47%, respectively.
As for `O=C(CCN(Cc1ccco1)c1nc(-c2ccc(F)cc2)nc2ccccc12)NC1CC1`, the values for the inhibition in test [1], in test [2] and in test [3] were 4.96%, 1.65% and 9.67%, respectively.
Regarding `COc1cc(CNC[C@@H](O)[C@H](Cc2ccccc2)NC(=O)c2cc(OC(C)C)cc(N3CCCS3(=O)=O)c2)cc(OC)c1`, the inhibition in test [1] was determined as 4.85%; in test [2] it was 4.74%; in test [3], 2.1%.
The matching figures for `COc1ccc2nccc([C@@H](O)CN3CCC(NCc4cc5cccc(O)c5c(=O)[nH]4)CC3)c2c1`: 13.7%, 31.5% and 1.42%.
The matching figures for `COc1ccc(NC(=O)CCNc2cc(C)nc(NCc3ccccc3C)n2)cc1`: 5.23%, 5.4% and 3.93%.
On to `CCCn1c(O)nnc1SCC(=O)Nc1cc(C(F)(F)F)ccc1Cl`, for which the values for the inhibition in test [1], in test [2] and in test [3] were 6.43%, 4.55% and 6.33%, respectively.
In the same order, the values of `CC(=O)Nc1ccc([N+](=O)[O-])c2c(Br)cccc12` are 8.2%, 8.74% and 10.4%.
In the same order, the values of `Cc1cccc2[nH]cc(C3CCN(CCC4CCN(C(=O)/C=C/c5ccc(Cl)c(Cl)c5)CC4)CC3)c12` are 1.19%, -2.11% and 2.11%.
The matching figures for `FC(F)(F)c1ccc2[nH]c(-c3cccc(-c4cccc(CNCC5CCCO5)c4)c3)nc2c1` (stereo not given): 4.7%, 3.63% and 3.26%.
For the compound `Cn1ncc2c3c(CCN4CCC(NCc5ccc6c(c5)NC(=O)CO6)CC4)c(Cl)cnc3ccc21`, the inhibition in test [1] was 1.41%; in test [2], 2.09%; in test [3], -0.28%.
In the same order, the values of `OC(CNc1ccnc(Nc2ccc(Cl)cc2)n1)c1cccc(C(F)(F)F)c1` (stereo not given) are 1.93%, 2.79% and 0.49%.
In the same order, the values of `Cc1nc(-c2ccc(-c3ccc(C(=O)Nc4ccc(Cl)c(N5CCN(C)CC5)c4)cc3)c(C)c2)no1` are 8.11%, 7.83% and 8.29%.
Take `COc1ccc(C(C(=O)NC2CCN(C[C@H](O)c3ccnc4ccc(OC)cc34)CC2)N2CCN(c3ccc(Cl)c(Cl)c3)CC2)cc1` (stereo not given in full): the inhibition in test [1] is -0.26%; in test [2], -2.17%; in test [3] it was -4.15%.
In the same order, the values of `COc1ccc2[nH]c(C)cc(=NN=Cc3ccc(Cl)cc3)c2c1` are 6.05%, 6.41% and -0.5%.
In the same order, the values of `CCN1CCN(CCCNc2ccnc3cc(Cl)ccc23)CC1` are 0.93%, 2.24% and 2.15%.
The matching figures for `CCCNCc1ccc(-c2ccc(CN(CCOC)C(=O)c3cccc(C#N)c3)cc2)nc1`: 1.66%, 1.45% and 3.74%.
Take `COc1ccc(N2CCc3c(-c4cccc5cnccc45)cc(C)nc32)c(C)c1`: the inhibition in test [1] is -0.79%; in test [2], 0.13%; in test [3], -0.88%.
For the compound `CCC(=O)Nc1ccc(C(O)CN2CCC3(C=Cc4ccccc4O3)CC2)cc1` (stereo not given), the inhibition in test [1] amounted to 3.61%; in test [2] it was 2.65%; in test [3], 1.63%.
On to `COc1ccc(Cl)cc1NC(=O)C(C)N1CCN(S(=O)(=O)c2ccccc2F)CC1` (stereo not given), for which the figures for the inhibition in test [1], in test [2] and in test [3] were 4.36%, 3.53% and 3.44%, respectively.
The matching figures for `Fc1ccc(Nc2ccnc3cc(-c4cccc(CNCCN5CCOCC5)c4)ccc23)c(Cl)c1`: 2.04%, 2.83% and 2.84%.
Consider `COc1ccc(Cl)cc1N1CCN(CCCNC(=O)c2ccc(-c3nc4c(C)cccc4[nH]3)s2)CC1`, for which the inhibition in test [1] was 1.19%; in test [2], -0.51%; in test [3] it was -1.08%.
As to `Clc1cc(Nc2ncnc3cc(C#C[C@H]4CCCN4)sc23)cc2nc(Cc3ccccc3)[nH]c12`, the results for the inhibition in test [1], in test [2] and in test [3] were 1.94%, -0.56% and -1.61%, respectively.
On to `O=C(c1ccc(Cl)cc1Cl)N1CCCC(C(F)(F)F)C1` (stereo not given), for which the inhibition in test [1] stood at 8.69%; in test [2], 11.4%; in test [3] it was 10.3%.
`COc1ccc(Nc2cc(C)nc(NCc3ccc4c(c3)OCO4)n2)cc1`: the inhibition in test [1] was 5.82%; in test [2], 4.09%; in test [3] it was 1.69%.
The matching figures for `O=C(C=Cc1ccc(-c2nc3ccccc3[nH]2)cc1)NC1CCN(Cc2ccccc2)CC1`: -1.19%, 1.99% and 5.3%.
The matching figures for `CCCc1cn2c3c(cc(C(=O)N[C@@H](Cc4ccccc4)[C@H](O)CNC4CCOCC4)cc13)N(CC)S(=O)(=O)CC2`: 1.86%, 2.35% and 1.03%.
With `CCCCN(CCCC)CCNC(=O)c1cc(OC(F)(F)F)ccc1O`, the inhibition in test [1] stood at 1%; in test [2], 0.8%; in test [3], 0.03%.
In the same order, the values of `CCN(c1ccc(F)cc1)S(=O)(=O)c1cc(Br)cc2c1N(C(=O)C1CC1)CC2` are 0.4%, 1.32% and 3.74%.
For `NCCCCc1c(-c2ccc(Cl)c(Cl)c2)[nH]c2ccc(Cl)cc12`, the figures for the inhibition in test [1], in test [2] and in test [3] were -2.7%, -1.68% and -3.34%, respectively.
Consider `Cc1cc(N2CCCC2)nc(Nc2ccc(NC(=O)C(C)Oc3ccccc3)cc2)n1` (stereo not given), for which the values for the inhibition in test [1], in test [2] and in test [3] were 10.6%, 15.9% and 7.47%, respectively.
In the same order, the values of `Cc1cc(C)c(C(=O)Nc2ccc3nc(C)cc(N)c3c2)c(C)c1` are -0.82%, 1.52% and 2.61%.
In the same order, the values of `O=C(/C=C/c1ccc(Cl)c(Cl)c1)NCCCCCCN1CCN(C(=O)Nc2ccc(F)c(Cl)c2)CC1` are 13.8%, 11.5% and 14.1%.
On to `OC(CNc1ccnc(Nc2cccc(CCN3CCOCC3)c2)n1)c1ccccc1` (stereo not given), for which the inhibition in test [1] turned out to be 0.07%; in test [2], 3.46%; in test [3], 1.35%.
On to `CCOc1ccc2c(=NN=Cc3ccc(F)cc3)cc(C)[nH]c2c1`, for which the inhibition was found to be 4.44% in test [1], 3.21% in test [2] and 1.49% in test [3].
In the same order, the values of `COc1ccc(Cn2cncc2CN(CCC(C)C)C(=O)c2ccc(Cl)nc2Cl)cc1` are 2.52%, 2.14% and 2.49%.
In the same order, the values of `CCCCCCN1CCC(NCc2ccc(C)cc2)CC1` are 12.6%, 16% and 17.6%.
Regarding `Cc1n[nH]c(C)c1C1CCN(CC2CCC(NC(=O)/C=C/c3ccc(Cl)c(Cl)c3)CC2)CC1` (stereo not given), the inhibition came out at 4.43% in test [1], 4.25% in test [2] and 5.93% in test [3].
The matching figures for `CC(C)(C)c1ccc2oc(=O)n(C3CCN(C(=O)c4ccc([N+](=O)[O-])o4)CC3)c2c1`: 5.8%, 10.9% and 0.29%.
As for `COc1ccc2nccc(N3CCN(CCNCc4ccc5c(n4)NC(=O)CS5)CC3)c2c1`, the inhibition stood at 1.43% in test [1], 0.73% in test [2] and 0.44% in test [3].
Take `CN(c1ccc(NC(=O)Nc2cc(C(C)(C)C)on2)cc1)c1ccnc(NCCOC(=O)Nc2cc(C(C)(C)C)on2)n1`: the results for the inhibition in test [1], in test [2] and in test [3] were 10.6%, 7.48% and 11.5%, respectively.
As for `Cc1ccc(/C=C/C(=O)NCCCCCN2CCC(c3c[nH]c4ccccc34)CC2)cc1`, the inhibition in test [1] came out at 5.46%; in test [2] it was 5.57%; in test [3], 3.18%.
In the same order, the values of `Cc1cccc2nc(-c3ccc(-c4ccc(NC(=O)C(C)CN(C)C)cc4)cc3)[nH]c12` (stereo not given) are 11.2%, 9.44% and 5.39%.
As for `COc1ccc(-c2cccc(NC(=O)c3cccc(C#N)c3)c2)cc1CN1CCCN(C)CC1`, the figures for the inhibition in test [1], in test [2] and in test [3] were 1.45%, 1.13% and 5.93%, respectively.
The matching figures for `COc1ccc(NC(=O)Nc2ccc(-c3ccccc3)cc2)cc1Cn1cnc(N2CCCNCC2)cc1=O`: 3.65%, 2.02% and 4.94%.

(Values after ChEMBL document CHEMBL3433997, “St. Jude Leishmania screening dataset” (2016).)
